Screens (PubChem BioAssay)
tim23-1 inh = growth inhibitors of tim23-1 mutant yeast; S. cerevisiae tim23-1 growth, BacTiter-Glo luminescence, 24 h; inhibition, % at 20 µM; 1.3% of 330,000 active;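 active = growth inhibition of the mutant yeast at or above 50%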;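 note: temperature-sensitive mutant grown at 25 °C; plate controls were DMSO-treated mutant yeast for no effect and medium wells lacking yeast for full effect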
NALP1 yeast inh = blocks the NALP1 inflammasome reconstituted in yeast. inhibition, % at 10 µM. S. cerevisiae NALP1/ASC/caspase-1 growth, X-gal OD620, 72 h. 0.61% of 280,000 active; in the data active = inhibition mostly above about 24%, no sharp cut-off; inactive = mostly below about 32%
SKKanGAS inh = inhibitors of SKKanGAS S. pyogenes growth in kanamycin (SK-promoter or general growth effect) | AID 1662 | 1.3% of 300,000 active | inhibition, % at 7.5 µM | BacTiter-Glo, 6 h;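 active = mean replicate score, as percent of positive control median, at least 50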;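 note: strain carries kanamycin resistance gene driven by streptokinase promoter and grows in 40 µg/ml kanamycin; loss of luminescence reflects streptokinase promoter inhibition or plain growth inhibition; 0% = median of DMSO wells and 100% = positive control at its reference dose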
TIM10 inh = TIM10 yeast growth inhibition; S. cerevisiae TIM10 strain growth, BacTiter-Glo luminescence, 24 h; inhibition, % at 10 µM; 1.4% of 330,000 active; AID 463195;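 active = inhibition of 40% or more at the single tested concentration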;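 note: wild-type TIM10 isogenic control strain grown at permissive 25 °C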
NLRP3 yeast inh = NALP3 inhibition in yeast; Yeast reconstituted NLRP3/ASC/caspase-1, beta-gal luminescence, 24 h; inhibition, % at 10 µM; 0.39% of 330,000 active;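 active = inhibition of 50% or more; inactive = inhibition below 50%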;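 note: plate controls were induced DMSO wells for no effect and uninduced yeast grown without galactose for full effect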
tim10-1 inh = growth inhibitors of tim10-1 mutant yeast | S. cerevisiae tim10-1 ts strain growth, BacTiter-Glo, 24 h | inhibition, % at 20 µM | 2.2% of 330,000 active | AID 463190;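 active = inhibition of at least 40%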;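 note: mutant grown at 25 °C; 0% = DMSO wells with yeast and 100% = wells holding no yeast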
* = called active by the depositor; x = no result shown. Sampled rows, rich in hits. Any-hit rate of the full collection: about 4.9%.

SMILES	tim23-1 inh	NALP1 yeast inh	SKKanGAS inh	TIM10 inh	NLRP3 yeast inh	tim10-1 inh
Cc1ccc(Nc2c(-c3ccccn3)nc3cccc(C)n23)cc1	41	-1	102*	22	44	-35
CCC1(c2ccccc2)NC(=O)N(CC(=O)Nc2cc(S(=O)(=O)N3CCCCCC3)ccc2OC)C1=O (stereo unspecified)	13	x	22	13	18	12
O=C(/C=C/c1ccc2c(c1)S(=O)(=O)N(Cc1ccccc1)[C@H]2CC(=O)N1CCOCC1)N1CCOCC1	16	x	x	4	7	10
O=C(NNC(=S)NC(=O)c1cccc([N+](=O)[O-])c1)c1ccc(Br)cc1	24	-14	68*	12	15	24
Cn1cc(C(c2ccccn2)c2cn(C)c3ccccc23)c2ccccc21	30	-7	16	34	14	27
COc1ccc(C(CNC(=O)Cc2c(F)cccc2Cl)N2CCCCC2)cc1 (stereo unspecified)	5	23*	4	8	5	9
O=C(COc1ccc(Cl)cc1Cl)Nc1ccc(-c2ccc(N3CCOCC3)nn2)cc1	7	x	51*	-3	16	6
c1nc(CCO[C@H]2CCCCO2)cc2cc3c(cc12)OCO3	23	x	x	4	31	10
CCOC(=O)c1sc2nc3c(SCC(=O)O)cc(C(=O)c4cc(F)ccc4O)cn3c(=O)c2c1C	x	19	74*	x	x	x
c1ccc2c(c1)CCN(C1=Nc3cccc4cccc1c34)C2	33	12	x	18	3	32
CCOC(=O)c1sc(N2C(=O)C(O)=C(C(=O)c3ccco3)C2c2cccc(Cl)c2)nc1C (stereo unspecified)	19	12	63*	-15	-4	11
O=C(Cc1cccs1)N/N=C/c1ccco1	-2	29	77*	1	22	-8
Cc1ccc(Cn2c(Cc3ccccc3)nc3ccccc32)cc1	41	-3	69*	34	36	32
COc1ccccc1-c1noc(CSc2nc(N)cc(=O)[nH]2)n1	-8	33*	-18	3	-1	0
Cc1ccc(Cn2cc(/C=N/NC(=O)Cc3nnc(NC(=O)c4ccc(C)cc4)s3)c3ccccc32)cc1	-11	-1	58*	6	0	-2
CCOC(=O)N1CCN(C(=O)C2CCC(=O)N(CCCN3CCCC3=O)C2)CC1 (stereo unspecified)	9	14	0	-4	15	4
Cc1ccc(S(=O)(=O)Nc2ccc(C(=O)N3CCOCC3)cc2)cc1	6	-13	5	7	14	-5
COc1cc(OC)c(OC)cc1/C=N/Nc1nc2ccccc2[nH]1	7	-3	-7	2	12	1
COc1ccccc1C(=O)Nc1ccc(C(=O)N2CCCCC2)cc1	7	23	-10	7	19	27
O=[N+]([O-])c1ccc(-c2nn(-c3ccccc3)cc2/C=N/n2c(-c3ccncc3)n[nH]c2=S)cc1	-14	x	17	1	1	3
Cc1[nH]c(C(=O)N/N=C/c2ccc(C(=O)O)cc2)c(C)c1C(=O)N/N=C/c1ccc(C(=O)O)cc1	18	27	-4	11	4	8
CCCCn1c(NS(=O)(=O)c2ccccc2)c(S(=O)(=O)c2ccc(C)cc2)c2nc3ccccc3nc21	x	8	73*	x	x	x
CCOC(=O)Cn1c(=O)oc2cc(S(=O)(=O)NCCC(C)C)ccc21	1	41*	2	4	2	16
CCOc1cc2[nH]c(=O)n(CCCN3CCN(c4ccc(OC)cc4)CC3)c(=O)c2cc1OCC	5	-16	-6	-7	13	5
O=C(CNC(=O)c1sc2ccccc2c1Cl)NCc1cccc(C(F)(F)F)c1	7	x	-13	-19	14	-16
SMILES	tim23-1 inh	NALP1 yeast inh	SKKanGAS inh	TIM10 inh	NLRP3 yeast inh	tim10-1 inh
CC12CCC(C/C1=N\N=C1\NC(=O)/C(=C\c3ccc(Cl)cc3)S1)C2(C)C (stereo unspecified)	15	37	106*	3	3	34
CCOc1ccc(NC(=S)N2CCCC2)cc1	-3	9	x	1	14	-4
CN(C)c1ccc(/C=C/c2ccc3ccccc3n2)cc1	x	16	75*	x	x	x
CSC[C@H](NC(=O)Cc1c(C)c2cc3c(C)c(C)oc3cc2oc1=O)C(=O)N[C@@H](Cc1ccccc1)C(=O)O	5	8	14	11	-3	20
CC(=O)c1c(-c2ccccc2)c2cc(Cl)ccc2[nH]c1=O	-13	30*	-6	5	3	-3
CCCNC(=O)c1ccc2snnc2c1	12	-93	-1	-4	11	4
